Results as given in PubChem BioAssay AID1578 (Sanford-Burnham Center for Chemical Genomics, 2009).
“And” between values parts separate entries of the source, which are not always exact repeats. Equal values may be shown once. The campaign covered roughly 290,000 compounds. About 3,000 (1%) were called active. Cut-off read from the data, not from the text of the source: active = inhibition mostly above about 36% (no sharp cut-off); inactive = mostly below about 34%. The list comes from a sample in which actives are over-represented; it also holds similar structures and randomly drawn compounds.

Experiment: NOD1 signaling inhibitors, primary screen, cell-based, luminescence, uHTS (AID 1578);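 note: HEK-293T reporter cells stimulated with the NOD1 agonist gamma-tri-DAP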
Conditions: NOD1-driven NF-kB luciferase reporter cells, at 4 µM, hits give high values

inhibition, inactive:
COC(=O)CC1=NN(c2nc3ccccc3s2)C(=O)/C1=C/N(C)C -19.7%
CCOc1cccc(NC(=O)C2CC(=O)N(C)C(=Nc3ccccc3)S2)c1 (stereo not drawn) 5.5%
O=C(CSc1nc2ccccc2o1)Nc1nc2ccccc2s1 25.3%
N#CCC(=O)Nc1ccc(C(=O)OCC(=O)NCCCc2ccccc2)cc1 5.1%
CCN1CCN(C(=O)c2cc(COc3ccc4ncccc4c3)on2)CC1 26.3%
CC1=CC(C)(C)N2C(=O)C3(C(C#N)=C(N)Oc4cc(C)oc(=O)c43)c3cccc1c32 (stereo not drawn) -1.1%
COc1ccc(C(=O)/C=C/c2ccccc2C(F)(F)F)cc1 -21.4%
COc1ccc(C(=O)C(CN2CCOCC2)c2ccccc2)cc1 (stereo not drawn) 38%
Cc1ccc(C(=O)Nc2ccc(Br)c(C(F)(F)F)c2)cc1 -51.3%
COc1cccc(CN2CCN(C3CCOCC3)CC2CCO)c1 (stereo not drawn) 2.6%
Cc1ccccc1NC(=O)COC(=O)c1cccnc1 -22.1%
Cc1cccc(C=Nc2ccc3c4c(cccc24)CC3)c1O -17.9%
CC(=O)c1cccc(NC(=O)c2ccc(C(=O)Nc3cccc(C(C)=O)c3)nc2)c1 -11.1%
Cc1cc(/C=C2\NC(=S)NC2=O)c(C)n1-c1cccnc1 -14.7%
CCN(CC)c1nc2c(c(=O)[nH]c(=O)n2C)n1CCCc1ccccc1 -13.8%
Cc1ccc(OCC(O)CN2C(=O)NC(C)(C)C2=O)c(C)c1 (stereo not drawn) -16.8%
O=C(O)c1ccc(Nc2ncnc3scc(-c4ccccc4)c23)cc1 -63%
CCC(C(=O)N1CCN(c2ncccn2)CC1)c1ccccc1 (stereo not drawn) 4.2%
NS(=O)(=O)c1ccc(NCc2cc(Cl)ccc2OCc2ccc(F)cc2)cc1 27.2%
O=C(c1ccco1)N1CCN(Cc2nnc(-c3cccc(Br)c3)o2)CC1 37.7%
C/C(=N\Nc1ccc(C(=O)O)cc1)c1ccc(Br)cc1 5%
COc1ccc(-c2csc3ncnc(N4CCN(c5ccccc5Cl)CC4)c23)cc1 -4.5%
O=C(CNC(=O)c1cccc(OC(F)F)c1)OCc1cc(=O)n2cc(Br)ccc2n1 4.7%
O=C1CC(Cc2ccc(Br)cc2)C(=O)N1c1ccccc1 (stereo not drawn) -19.8%
Cc1ccnc(NC(=O)c2ccc(Cl)cc2Cl)n1 14.3%
FC(F)(F)c1cnc(Sc2nnc(-c3cccs3)n2CC2CCCO2)c(Cl)c1 (stereo not drawn) -14.9%
COc1ccc(CN(C)S(=O)(=O)c2nnc(NC(=O)c3cccc(OC)c3)s2)cc1 7.1%
COc1ccc(-c2c(-c3cc(OC)c(OC)c(OC)c3)noc2C)cn1 -8.6%
COc1ccc(-n2c(=O)c(CCC(=O)N(C)Cc3ccccc3C)nc3ccccc32)cc1 -8.4%
CCCCC(=O)Nc1ncc([N+](=O)[O-])s1 -10.8%
CCn1c(SC)nnc1-c1nnc(SC)n1CC -5.7%
COc1ccc(NC(=S)N2CCC(NC(=O)c3ccc(F)cc3)CC2)cc1 -29%
Nc1ccc(Br)cc1C(NCC(=O)O)c1ccccc1 (stereo not drawn) -19%
CCCCCCN1Cc2ccccc2C1 5.4%
COc1ccccc1NC(=O)C(CCS(C)(=O)=O)N1C(=O)c2ccccc2C1=O (stereo not drawn) -3.2%
CN(C(=O)n1cnc2ccccc21)c1ccccc1 -29.2%
CCCCn1c(=O)[nH]c(=O)c2c1nc(CN1C(=O)c3ccccc3S1(=O)=O)n2CCC -23.3%
CCCC(=O)c1ccc2c(c1)OCCO2 1.3%
Cc1ccc(O)c(Nc2c3ccccc3nc3ccccc23)c1 12.5%
N#C/C(=C\c1cccc([N+](=O)[O-])c1)c1nnc2n1CCCCC2 9%
CN(C)S(=O)(=O)c1ccc(Cl)c(NC(=O)COC(=O)CN2C(=O)C3CCCCC3C2=O)c1 (stereo not drawn) -45.6%
O=C(Nc1ccccn1)c1ccc(C(=O)Nc2ccccn2)cc1 -5.1%
Cc1ccc(NC(=O)Cc2ccccc2)c(C)c1 -29.9%
COc1cc(/C=C/CO)cc(OC)c1OC/C=C(\C)CCC=C(C)C 0.8%
O=C(Nc1ccccc1)C1=C[C@H](c2csc3ccccc23)C[C@H](OCc2ccc(CO)cc2)O1 -4.6%
NCC(=O)c1cccc2ccc[n+]([O-])c12 -2.6%
CC(=O)c1c(C)[nH]c(C(=O)OCC(=O)NCCc2ccc(F)cc2)c1C -0.8%
CC(=O)N[C@@H](C)c1nc2ccccc2n1CCCN1CCN(c2nc(-c3ccc(C)cc3)cs2)CC1 -3.9%
Cc1cc2nc(-c3ccc(SCC(=O)NC(C)C)nc3)[nH]c2cc1C 23.9%
O=C(c1cccc(S(=O)(=O)N2CCc3ccccc3C2)c1)N1CCN(c2ccc(O)cc2)CC1 -37.3%
COc1ccc(/C(C)=N/NC(=O)c2nnn(-c3nonc3N)c2CN(C)c2ccccc2)cc1 -7.2%
Cc1ccc(NS(=O)(=O)c2cn(C)c(=O)n(C)c2=O)cc1C -34.3%
C=CCN(CC=C)c1cnn(-c2nc3ccccc3[nH]2)c(=O)c1Cl 11.7%
CCN(CC(=O)Nc1ccc(NC(C)=O)cc1)C(=O)C1COc2ccccc2O1 (stereo not drawn) -17.6%
CCOc1ccc(N/C(=N/c2nc(C)cc(C)n2)NC(C)=O)cc1 -12%
O=C(CSc1ncn[nH]1)NCCCc1ccccc1 -16.5%
Oc1cc2c(cc1CN1CCN(c3cccc(C(F)(F)F)c3)CC1)CCC2 19.7%
O=[N+]([O-])c1ccc(-c2ccc(/C=N/Nc3nc(N4CCCCC4)nc(N4CCCCC4)n3)o2)cc1 7.6%
CCOC(=O)N1CCC(NC(=O)CN2C(=O)CSc3nc(C)cc(C)c32)CC1 -2.4%
CCOc1ccc(OCc2cccc(C(=O)N(CC)CC)c2)cc1 -59.7%
COc1cc(COc2ccc3c(C)c(CCC(=O)O)c(=O)oc3c2)cc(OC)c1OC -4.2%
Cc1ccc(C(C)C)c(OCCNC(=O)c2ccccc2O)c1 -22.6%
Cc1cc2oc(=O)sc2cc1NS(=O)(=O)c1cccc2cccnc12 -17.4%
c1ccc(Oc2cnc3ccccc3n2)cc1 13.1%
C#CCOC(=O)CCCNc1ccc([N+](=O)[O-])cc1[N+](=O)[O-] -22.8%
COc1ccccc1NS(=O)(=O)c1cc(NC(=O)c2cc(=O)[nH]c3ccccc23)ccc1N1CCOCC1 0.5%
Cc1ccc(C(=O)NCCCN2CCOCC2)c(C)c1 -33.2%
c1ccc2c(c1)CCN(c1ncnc3c1[nH]c1ccccc13)C2 81.6%
Oc1ccc2ccccc2c1/C=N/Nc1ccccc1 -38.9%
Cc1cc(NC(=O)CN(C)C)c([N+](=O)[O-])cc1C -1.4%
Cc1ccccc1C(=O)Nc1ccccc1 -15.4%
Cc1cccc(Cn2c(C)nc3c(N)c(C)c(C)cc32)c1 -13.6%
COCCNC(=O)Cn1c(=O)n(C)c2ccccc21 -14%
CCCS(=O)(=O)N1CCCC(C(=O)Oc2ccc(OC)cc2)C1 (stereo not drawn) -5.5%
CCCc1nn2c(N)c(/C=C3\C=Nc4ccccc43)c(=O)nc2s1 -56% and -14.1%
CCc1nn2c(N)c(/C=C3\C=Nc4ccccc43)c(=O)nc2s1 -37.5% and 2.9%
CC(=O)n1c2ccccc2c2ccccc21 11.7%

inhibition, active:
CN(Cc1ccccc1)C(=O)c1ccccc1NC(=O)c1ccco1 54.5%
N#Cc1nc(Cc2ccccc2)oc1NCc1ccccc1Cl 57%
O=C1/C(=C\c2cc(Br)cc(Br)c2O)SC(=S)N1Cc1ccccc1 73.3%
O=C(/C=C/c1ccc([N+](=O)[O-])cc1)Nc1ncc([N+](=O)[O-])s1 54.9%
CN(CCC#N)C(=O)COC(=O)c1ccccc1C(=O)c1ccc(Cl)c([N+](=O)[O-])c1 55.1%
COC(=O)Cn1c(=O)c(C(=O)CCl)c(N)n(Cc2ccccc2)c1=O 69.8%
COc1ccc(OCc2cccc(C(=O)O)c2)cc1 102%
CCn1c(SCC(=O)N/N=C(\C)c2ccncc2)nnc1-c1ccccc1 58.5%
N#CC(C#N)=C1C=CC=CN1/C(=C\c1ccco1)C(=O)c1ccc(Cl)cc1 104%
Brc1ccc(CNCC2CCCO2)cc1 (stereo not drawn) 64.4%
COc1cccc2cc(C(=O)NCc3ccc(Cl)cc3)c(=N)oc12 85.8%
O=C(CCl)Nc1cccc(-c2cnc3ccccc3n2)c1 104%
Cc1ccc(-c2cn3cc(C)ccc3n2)cc1 92.4%
COc1ccc(CCn2ccc(O)c(Cc3c(F)cccc3Cl)c2=O)cc1OC 55.5%
Cc1ccc(CN2CCSc3ccc(C(=O)N4CCN(c5ncccn5)CC4)cc32)cc1 34.2%
Cc1cccc(NC(=S)NCCC(C)C)c1 69.1%
